Assay results reported in PubChem BioAssay (NCI).
About 83,000 compounds went through this panel and 20% of them were active in at least one assay; those are over-represented in the sample as a whole.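 Percent growth is the endpoint: 0 to 100 indicates growth inhibition (40 means 60% inhibition), 0 means no net growth, and negative values indicate cell death.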 Calls of active or inactive are those of the source. Rule for the calls: active = growth percent below 10; inactive = the rest.

How the values were obtained:
Assay in all cases: NCI-60 one-dose screen, 48 h (100 = growth as untreated, 0 = no growth, -100 = all killed)
Settings in all cases: 10 µM unless noted
SR leukemia = tested on: SR leukemia
OVCAR-8 ovarian = tested on: OVCAR-8 ovarian
OVCAR-5 ovarian = tested on: OVCAR-5 ovarian
OVCAR-4 ovarian = tested on: OVCAR-4 ovarian
IGROV1 ovarian = tested on: IGROV1 ovarian
OVCAR-3 ovarian = tested on: OVCAR-3 ovarian
HS 578T breast = tested on: HS 578T breast
NCI/ADR-RES ovarian = tested on: NCI/ADR-RES ovarian
T-47D breast = tested on: T-47D breast
BT-549 breast = tested on: BT-549 breast
MDA-MB-435 melanoma = tested on: MDA-MB-435 melanoma
SW-620 colon = tested on: SW-620 colon
MCF7 breast = tested on: MCF7 breast
HCT-116 colon = tested on: HCT-116 colon
HCC-2998 colon = tested on: HCC-2998 colon
KM12 colon = tested on: KM12 colon
SK-OV-3 ovarian = tested on: SK-OV-3 ovarian

Measured: growth

O=C1Nc2ccc(Cl)cc2/C1=N/N=C/c1c[nH]c2ccccc12
inactive: SR leukemia 75.2% | OVCAR-8 ovarian 76% | OVCAR-5 ovarian 89.8% | OVCAR-4 ovarian 67.8% | IGROV1 ovarian 42.7% | OVCAR-3 ovarian 76.5% | HS 578T breast 22% | NCI/ADR-RES ovarian 98.1% | T-47D breast 73.4% | BT-549 breast 93.5% | MDA-MB-435 melanoma 87% | SW-620 colon 79.2% | MCF7 breast 71.1% | HCT-116 colon 75.6% | HCC-2998 colon 101% | KM12 colon 68.1%

O[C@H]1CO[C@H]2[C@@H]1OC[C@@H]2Oc1ccc(Nc2ccnc(Nc3ccc(O[C@H]4CO[C@H]5[C@@H]4OC[C@@H]5O)c(Cl)c3)n2)cc1Cl
inactive: SR leukemia 12.2% | OVCAR-5 ovarian 27.6% | OVCAR-4 ovarian 19.8% | SK-OV-3 ovarian 19.1% | OVCAR-3 ovarian 13.6% | NCI/ADR-RES ovarian 74.1% | BT-549 breast 22.1% | MDA-MB-435 melanoma 22.7% | SW-620 colon 19.5% | MCF7 breast 14.6% | HCC-2998 colon 17.1%
active: OVCAR-8 ovarian 7.77% | IGROV1 ovarian -2.78% | HS 578T breast -2.86% | HCT-116 colon 9.14% | KM12 colon 6.62%

O=C(NCCOCCOCCNc1cccc2c1C(=O)N(C1CCCNC1=O)C2=O)c1cc2c(o1)C(=O)c1ccccc1C2=O (stereo unspecified)
active: OVCAR-8 ovarian 3.33% | OVCAR-5 ovarian -84.5% | OVCAR-4 ovarian -98.1% | IGROV1 ovarian -15.4% | OVCAR-3 ovarian -25% | HS 578T breast -22.2% | BT-549 breast -94.7% | MDA-MB-435 melanoma -94.1% | SW-620 colon -6.93% | MCF7 breast -63.3% | HCT-116 colon 0.0602% | HCC-2998 colon -56.2% | KM12 colon -14.2%
inactive: SR leukemia 13.3% | NCI/ADR-RES ovarian 48.6% | T-47D breast 14.9%

O=C1CCC(N2C(=O)c3cccc(NCCCC4CCN(CCNC(=O)c5cc6c(o5)C(=O)c5ccccc5C6=O)CC4)c3C2=O)C(=O)N1 (stereo unspecified)
inactive: SR leukemia 14.5% | NCI/ADR-RES ovarian 20.4%
active: OVCAR-8 ovarian 6.28% | OVCAR-5 ovarian -98% | OVCAR-4 ovarian -99.3% | IGROV1 ovarian -50.3% | OVCAR-3 ovarian -90.9% | HS 578T breast -25.8% | T-47D breast -5.59% | BT-549 breast -96.2% | MDA-MB-435 melanoma -97.1% | SW-620 colon -77.9% | MCF7 breast -65.4% | HCT-116 colon -56.9% | HCC-2998 colon -96% | KM12 colon -79.2%

C=C(C)C1CCC(=C)C2CCC3(C)OC12/C=C(/COC(C)=O)CCC3O (stereo unspecified)
inactive: SR leukemia 74.6% | OVCAR-8 ovarian 103% | OVCAR-5 ovarian 105% | OVCAR-4 ovarian 127% | SK-OV-3 ovarian 119% | IGROV1 ovarian 151% | OVCAR-3 ovarian 124% | HS 578T breast 177% | NCI/ADR-RES ovarian 105% | BT-549 breast 78.6% | MDA-MB-435 melanoma 98.7% | SW-620 colon 106% | MCF7 breast 96.8% | HCT-116 colon 103% | HCC-2998 colon 106% | KM12 colon 117%

Cl.[Pt].[c-]1ccccc1-c1ccccn1.c1ccc(P(c2ccccc2)C([PH+](c2ccccc2)c2ccccc2)[PH+](c2ccccc2)c2ccccc2)cc1
inactive: SR leukemia 20.4% | OVCAR-8 ovarian 15.6% | OVCAR-5 ovarian 22.7% | OVCAR-4 ovarian 21.3% | IGROV1 ovarian 17.2% | OVCAR-3 ovarian 11.6% | NCI/ADR-RES ovarian 60.7% | T-47D breast 27.8% | BT-549 breast 27% | SW-620 colon 13.6% | HCC-2998 colon 24.9%
active: HS 578T breast 7.92% | MDA-MB-435 melanoma 4.42% | MCF7 breast 3.15% | HCT-116 colon 7.37% | KM12 colon 5.04%

CN1C(=O)CCC(N2C(=O)c3cccc(NCCOCCOCCNC(=O)c4cc5c(o4)C(=O)c4ccccc4C5=O)c3C2=O)C1=O (stereo unspecified)
inactive: NCI/ADR-RES ovarian 45.1% | T-47D breast 11.1%
active: SR leukemia 7.99% | OVCAR-8 ovarian 2.72% | OVCAR-5 ovarian -85.5% | OVCAR-4 ovarian -95.3% | IGROV1 ovarian -20.1% | OVCAR-3 ovarian -44.7% | HS 578T breast -22.8% | BT-549 breast -95.4% | MDA-MB-435 melanoma -94.6% | SW-620 colon -3.3% | MCF7 breast -65% | HCT-116 colon -21.9% | HCC-2998 colon -62.2% | KM12 colon -11.8%

N=C(N)c1ccc(-c2ccc(-c3ccc(Cl)cc3Cl)o2)cc1
active: SR leukemia 2.97% | OVCAR-8 ovarian -23.5% | OVCAR-4 ovarian -38.1% | IGROV1 ovarian -76.6% | OVCAR-3 ovarian -40.2% | NCI/ADR-RES ovarian -46.8% | MDA-MB-435 melanoma -63.6% | SW-620 colon -67.3% | MCF7 breast -73.7% | HCT-116 colon -68.8% | HCC-2998 colon -93.2% | KM12 colon -77.7%
inactive: OVCAR-5 ovarian 16% | HS 578T breast 29.7% | T-47D breast 57.6% | BT-549 breast 94.7%

N#Cc1c(NC(=O)c2ccc(Br)cc2)sc2c1CCCC2
active: MDA-MB-435 melanoma -22.8%
inactive: SR leukemia 50.2% | OVCAR-8 ovarian 64.6% | OVCAR-5 ovarian 55.7% | OVCAR-4 ovarian 69.6% | IGROV1 ovarian 53.7% | OVCAR-3 ovarian 16.8% | HS 578T breast 39.1% | NCI/ADR-RES ovarian 16.6% | T-47D breast 47.2% | BT-549 breast 52.2% | SW-620 colon 19.2% | MCF7 breast 13.1% | HCT-116 colon 22.3% | HCC-2998 colon 68.6% | KM12 colon 25.3%

N=C(N)c1ccc(-c2ccc(-c3ccc(Cl)c(Cl)c3)o2)nc1
inactive: OVCAR-5 ovarian 39% | IGROV1 ovarian 22.3% | HS 578T breast 94.8% | NCI/ADR-RES ovarian 32.2% | T-47D breast 85.9% | BT-549 breast 94.9% | HCC-2998 colon 77.8%
active: SR leukemia 1.79% | OVCAR-8 ovarian -16.1% | OVCAR-4 ovarian -68.4% | OVCAR-3 ovarian -80.8% | MDA-MB-435 melanoma -52.1% | SW-620 colon -69.8% | MCF7 breast -76.8% | HCT-116 colon -57.8% | KM12 colon -15%

NS(=O)(=O)Oc1ccc(-c2sc3cc(O)ccc3c2C(=O)c2ccc(OCCN3CCCCC3)cc2)cc1
inactive: OVCAR-8 ovarian 63.9% | OVCAR-5 ovarian 87.2% | OVCAR-4 ovarian 58.4% | IGROV1 ovarian 75.6% | OVCAR-3 ovarian 62.6% | HS 578T breast 37.8% | NCI/ADR-RES ovarian 80.4% | T-47D breast 86.6% | BT-549 breast 84.6% | SW-620 colon 51.7% | MCF7 breast 29.4% | HCT-116 colon 43.5% | HCC-2998 colon 59.5% | KM12 colon 65.3%
active: SR leukemia 4.91% | MDA-MB-435 melanoma -28%

Cc1cc(C)on1
inactive: SR leukemia 70.8% | OVCAR-8 ovarian 92.4% | OVCAR-5 ovarian 116% | OVCAR-4 ovarian 98% | SK-OV-3 ovarian 111% | IGROV1 ovarian 110% | HS 578T breast 102% | NCI/ADR-RES ovarian 109% | T-47D breast 94.4% | MDA-MB-435 melanoma 99.5% | SW-620 colon 110% | MCF7 breast 96.6% | HCT-116 colon 110% | HCC-2998 colon 94.5%

NC(=Nc1ccc(N)cc1)C(N)=Nc1ccc(N)cc1
inactive: SR leukemia 134% | OVCAR-8 ovarian 85.3% | OVCAR-5 ovarian 105% | OVCAR-4 ovarian 101% | SK-OV-3 ovarian 126% | IGROV1 ovarian 84.7% | OVCAR-3 ovarian 94.1% | HS 578T breast 114% | NCI/ADR-RES ovarian 99.6% | BT-549 breast 64.3% | MDA-MB-435 melanoma 104% | SW-620 colon 99.2% | MCF7 breast 90.4% | HCT-116 colon 95.9% | KM12 colon 108%

NS(=O)(=O)Oc1ccc(NC(=O)C23CC4CC(CC(C4)C2)C3)cc1Cl
inactive: SR leukemia 99% | OVCAR-8 ovarian 98.4% | OVCAR-5 ovarian 101% | OVCAR-4 ovarian 83.9% | IGROV1 ovarian 95.9% | OVCAR-3 ovarian 103% | HS 578T breast 95.5% | NCI/ADR-RES ovarian 93.6% | T-47D breast 75.4% | BT-549 breast 99.3% | MDA-MB-435 melanoma 99.5% | SW-620 colon 106% | MCF7 breast 97.3% | HCT-116 colon 107% | HCC-2998 colon 103% | KM12 colon 95.8%

O=C(CC12CC3CC(CC(C3)C1)C2)NCCOCCOCCNC(=O)c1cc2c(o1)C(=O)c1ccccc1C2=O
active: SR leukemia 9.52% | OVCAR-8 ovarian -2.31% | OVCAR-4 ovarian -99.1% | IGROV1 ovarian -43.9% | OVCAR-3 ovarian -40.8% | HS 578T breast -24.6% | NCI/ADR-RES ovarian -24.6% | T-47D breast -11.8% | BT-549 breast -93.7% | MDA-MB-435 melanoma -97.7% | SW-620 colon -28.4% | MCF7 breast -68.4% | HCT-116 colon -8.18% | HCC-2998 colon -86.9% | KM12 colon -23.9%

CCC(=O)OC1=C(C)SC2=NC(c3ccc(Cl)c(Cl)c3)=CC(c3cc(OC)c(OC)c(OC)c3)N21 (stereo unspecified)
inactive: SR leukemia 103% | OVCAR-5 ovarian 102% | OVCAR-4 ovarian 98.1% | SK-OV-3 ovarian 105% | IGROV1 ovarian 106% | OVCAR-3 ovarian 108% | HS 578T breast 101% | NCI/ADR-RES ovarian 105% | T-47D breast 97.5% | BT-549 breast 103% | MDA-MB-435 melanoma 103% | MCF7 breast 94.1% | HCT-116 colon 95% | HCC-2998 colon 110% | KM12 colon 107%

COc1cccc(/C=C2\COc3ccc(O)cc3C2=O)c1OC
active: SR leukemia 5.49% | KM12 colon 7.8%
inactive: OVCAR-8 ovarian 69% | OVCAR-5 ovarian 89.7% | SK-OV-3 ovarian 92.9% | IGROV1 ovarian 67.5% | OVCAR-3 ovarian 41.2% | HS 578T breast 73% | NCI/ADR-RES ovarian 63.2% | T-47D breast 74.8% | BT-549 breast 57.8% | MDA-MB-435 melanoma 19.7% | MCF7 breast 12.2% | HCT-116 colon 34.3% | HCC-2998 colon 94.1%

O=C1Nc2ccccc2SC1c1ccccc1Cl (stereo unspecified)
inactive: SR leukemia 10.4% | OVCAR-5 ovarian 98.1% | OVCAR-4 ovarian 80.4% | SK-OV-3 ovarian 114% | IGROV1 ovarian 101% | OVCAR-3 ovarian 83% | HS 578T breast 80.4% | NCI/ADR-RES ovarian 101% | T-47D breast 92.9% | BT-549 breast 82.9% | MCF7 breast 119% | HCT-116 colon 105% | HCC-2998 colon 124% | KM12 colon 53.7%
active: MDA-MB-435 melanoma -12.6%
